# From PubChem BioAssay (NCI)
# The panel holds about 79,000 compounds, 15% with a hit somewhere; the sample as a whole holds those more often. Unmarked numbers belong to inactive results. Calls of active or inactive are those of the source. Rule as the data show it: active = growth inhibition above about 70%; inactive = the rest.
# What was measured:
# [1] = NCI Yeast Anticancer Drug Screen. Data for the rad52 strain (AID 147);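 also: 0% = growth of vehicle-treated control cultures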; conditions: S. cerevisiae rad52 mutant growth inhibition, stronger effect = higher value
# How it was run: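 DNA repair-defective yeast; compound exposure; growth scored against vehicle controls.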
# [2] = NCI Yeast Anticancer Drug Screen. Data for the wt1 strain (AID 149);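 also: 0% = growth of vehicle-treated wt1 cultures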; conditions: S. cerevisiae wt1 strain (SPY 50644) growth inhibition, stronger effect = higher value
# How it was run: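 Using yeast strain wt1, compound-induced growth inhibition was determined against vehicle-treated cultures.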
# [3] = NCI Yeast Anticancer Drug Screen. Data for the rad50EPP+ strain (AID 151);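 also: 0% = growth of vehicle-treated control cultures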; conditions: S. cerevisiae rad50 mutant strain, stronger effect = higher value
# How it was run: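 rad50EPP+ yeast treated with test compounds. Readout: growth vs vehicle control.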
# [4] = NCI Yeast Anticancer Drug Screen. Data for the mgt1 strain (AID 153); conditions: S. cerevisiae mgt1 mutant growth inhibition, stronger effect = higher value
# How it was run: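 Growth inhibition relative to vehicle controls was scored for the mgt1 yeast strain after compound exposure.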
# [5] = NCI Yeast Anticancer Drug Screen. Data for the rad50 strain (AID 155);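 also: 0% = growth of vehicle-only cultures of the same strain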; conditions: S. cerevisiae rad50 strain growth inhibition, stronger effect = higher value
# How it was run: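 Relative growth inhibition (compound vs vehicle) was measured in yeast with a defined repair-gene alteration.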
# [6] = NCI Yeast Anticancer Drug Screen. Data for the mec2-1 strain (AID 157); conditions: S. cerevisiae mec2-1 strain, stronger effect = higher value
# How it was run: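 Growth inhibition is read against vehicle-treated controls after compound exposure of the mec2-1 yeast strain, which is defective in DNA damage repair or cell cycle control.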
# [7] = NCI Yeast Anticancer Drug Screen. Data for the rad14 strain (AID 159);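 also: 0% = growth of vehicle-treated control cultures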; conditions: S. cerevisiae rad14 strain growth inhibition, stronger effect = higher value
# How it was run: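 Screen for anticancer potential: a yeast strain altered in DNA damage repair is grown with compound, and reduced growth is quantified against vehicle controls.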
# [8] = NCI Yeast Anticancer Drug Screen. Data for the sgs1 mgt1 strain (AID 161);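 also: 0% = growth of cultures given vehicle only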; conditions: S. cerevisiae sgs1 mgt1 strain, stronger effect = higher value
# How it was run: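 Compounds are added to genetically altered yeast, and growth is compared with cultures given vehicle alone to give percent inhibition.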
# [9] = NCI Yeast Anticancer Drug Screen. Data for the CLN2oe strain (AID 163);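 also: 0% = growth of vehicle-only control cultures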; conditions: S. cerevisiae CLN2oe strain, stronger effect = higher value
# How it was run: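 Compound-treated yeast; growth vs vehicle ctrl = % inhibition. Genetically altered strain (cell-cycle control).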
# [10] = NCI Yeast Anticancer Drug Screen. Data for the cln2 rad14 strain (AID 165);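 also: 0% = growth equal to vehicle treated cultures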; conditions: S. cerevisiae cln2 rad14 strain, stronger effect = higher value
# How it was run: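 Growth inhibition, relative to vehicle-treated controls, is the read-out. The test organism is a yeast strain with defined genetic alterations, cln2 rad14.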
# [11] = NCI Yeast Anticancer Drug Screen. Data for the bub3 strain (AID 167); conditions: S. cerevisiae bub3 mutant strain, stronger effect = higher value
# How it was run: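 Screening used yeast with an engineered genetic alteration affecting cell cycle control. Compound-exposed cultures were compared with vehicle cultures, and reduced growth was taken as inhibition.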
# [12] = NCI Yeast Anticancer Drug Screen. Data for the wt2 strain (AID 169);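 also: 0% = growth of vehicle-treated yeast cultures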; conditions: S. cerevisiae wt2 strain growth inhibition, stronger effect = higher value
# How it was run: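 Compound exposure of yeast; growth compared with vehicle controls; inhibition reported.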
# [13] = NCI Yeast Anticancer Drug Screen. Data for the mlh1 strain (AID 171);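 also: 0% = growth of vehicle-treated control cultures of the same strain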; conditions: S. cerevisiae mlh1 strain growth inhibition, stronger effect = higher value
# How it was run: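 Compounds are applied to a genetically altered yeast strain, and its growth is compared with that of vehicle-treated cultures to give percent inhibition.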
# [14] = NCI Yeast Anticancer Drug Screen. Data for the sgs1 strain (AID 173);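 also: 0% = growth of vehicle-only control cultures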; conditions: S. cerevisiae sgs1 mutant, stronger effect = higher value
# How it was run: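 Compounds applied to genetically altered yeast; growth compared with vehicle-treated cultures to give % inhibition.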
# [15] = NCI Yeast Anticancer Drug Screen. Data for the mlh1 rad18 strain (AID 175); conditions: S. cerevisiae mlh1 rad18 strain growth inhibition, stronger effect = higher value
# How it was run: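 Cells of a genetically altered yeast strain, deficient in DNA damage repair, were treated with compound. Their growth was then compared with that of vehicle-treated cultures to give inhibition.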
# [16] = NCI Yeast Anticancer Drug Screen. Data for the rad18 strain (AID 177); conditions: S. cerevisiae rad18 mutant growth inhibition, stronger effect = higher value
# How it was run: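 Compounds are applied to a repair-deficient yeast strain, and growth is compared with that of vehicle-treated cultures to give percent inhibition.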
# [17] = at 5.0 µM (retest, dose inferred, filed as 0.5)
# [18] = at 50.0 µM (retest, dose inferred, filed as 5.0)
smiles,measurement,setting,value
CCOC1(c2cccc([N+](=O)[O-])c2)c2ccccc2Oc2ccccc21,growth inhibition,[1]; at 1.2 µM,0%
same,growth inhibition,[1]; at 3.7 µM,2%
same,growth inhibition,[1]; at 11.0 µM,4%
same,growth inhibition,[1]; at 33.0 µM,10%
same,growth inhibition,[1]; at 100.0 µM,19%
same,growth inhibition,[2]; at 1.2 µM,2%
same,growth inhibition,[2]; at 3.7 µM,1%
same,growth inhibition,[2]; at 11.0 µM,4%
same,growth inhibition,[2]; at 33.0 µM,2%
same,growth inhibition,[2]; at 100.0 µM,3%
same,growth inhibition,[3]; at 1.2 µM,3%
same,growth inhibition,[3]; at 3.7 µM,2%
same,growth inhibition,[3]; at 11.0 µM,11%
same,growth inhibition,[3]; at 33.0 µM,24%
same,growth inhibition,[3]; at 100.0 µM,19%
same,growth inhibition,[4]; at 1.2 µM,0%
same,growth inhibition,[4]; at 3.7 µM,-2%
same,growth inhibition,[4]; at 11.0 µM,0%
same,growth inhibition,[4]; at 33.0 µM,15%
same,growth inhibition,[4]; at 100.0 µM,0%
same,growth inhibition,[5]; at 1.2 µM,1%
same,growth inhibition,[5]; at 3.7 µM,0%
same,growth inhibition,[5]; [17],41%
same,growth inhibition,[5]; at 11.0 µM,4%
same,growth inhibition,[5]; at 33.0 µM,7%
same,growth inhibition,[5]; [18],69%
same,growth inhibition,[5]; at 50.0 µM,51.8%
same,growth inhibition,[5]; at 100.0 µM,9%
same,growth inhibition,[6]; at 1.2 µM,-3%
same,growth inhibition,[6]; at 3.7 µM,2%
same,growth inhibition,[6]; [17],3%
same,growth inhibition,[6]; at 11.0 µM,0%
same,growth inhibition,[6]; at 33.0 µM,7%
same,growth inhibition,[6]; [18],23%
same,growth inhibition,[6]; at 50.0 µM,26.4%
same,growth inhibition,[6]; at 100.0 µM,13%
same,growth inhibition,[7]; at 1.2 µM,0%
same,growth inhibition,[7]; at 3.7 µM,2%
same,growth inhibition,[7]; at 11.0 µM,5%
same,growth inhibition,[7]; at 33.0 µM,7%
same,growth inhibition,[7]; at 100.0 µM,10%
same,growth inhibition,[8]; [17],26%
same,growth inhibition,[8]; [18],60%
same,growth inhibition,[8]; at 50.0 µM,57.6%
same,growth inhibition,[9]; at 1.2 µM,-6%
same,growth inhibition,[9]; at 3.7 µM,-1%
same,growth inhibition,[9]; at 11.0 µM,0%
same,growth inhibition,[9]; at 33.0 µM,-1%
same,growth inhibition,[9]; at 100.0 µM,2%
same,growth inhibition,[10]; [17],12%
same,growth inhibition,[10]; [18],30%
same,growth inhibition,[10]; at 50.0 µM,3.8%
same,growth inhibition,[11]; at 1.2 µM,-1%
same,growth inhibition,[11]; at 3.7 µM,-2%
same,growth inhibition,[11]; [17],32%
same,growth inhibition,[11]; at 11.0 µM,3%
same,growth inhibition,[11]; at 33.0 µM,1%
same,growth inhibition,[11]; [18],77% (active)
same,growth inhibition,[11]; at 50.0 µM,51.7%
same,growth inhibition,[11]; at 100.0 µM,1%
same,growth inhibition,[12]; at 1.2 µM,1%
same,growth inhibition,[12]; at 3.7 µM,-1%
same,growth inhibition,[12]; at 11.0 µM,1%
same,growth inhibition,[12]; at 33.0 µM,2%
same,growth inhibition,[12]; at 100.0 µM,4%
same,growth inhibition,[13]; at 1.2 µM,-2%
same,growth inhibition,[13]; at 3.7 µM,-2%
same,growth inhibition,[13]; at 11.0 µM,1%
same,growth inhibition,[13]; at 33.0 µM,3%
same,growth inhibition,[13]; at 100.0 µM,10%
same,growth inhibition,[14]; at 1.2 µM,-1%
same,growth inhibition,[14]; at 3.7 µM,1%
same,growth inhibition,[14]; at 11.0 µM,0%
same,growth inhibition,[14]; at 33.0 µM,6%
same,growth inhibition,[14]; at 100.0 µM,16%
same,growth inhibition,[15]; [17],57%
same,growth inhibition,[15]; [18],79% (active)
same,growth inhibition,[15]; at 50.0 µM,62%
same,growth inhibition,[16]; at 1.2 µM,-1%
same,growth inhibition,[16]; at 3.7 µM,1%
same,growth inhibition,[16]; at 11.0 µM,-12%
same,growth inhibition,[16]; at 33.0 µM,-9%
same,growth inhibition,[16]; at 100.0 µM,12%
CCCCOC(=O)Nc1ccc(C)c(NC(=O)OCCCC)c1,growth inhibition,[1]; at 1.2 µM,-4%
same,growth inhibition,[1]; at 3.7 µM,-1%
same,growth inhibition,[1]; at 11.0 µM,15%
same,growth inhibition,[1]; at 33.0 µM,26%
same,growth inhibition,[1]; at 100.0 µM,34%
same,growth inhibition,[2]; at 1.2 µM,-6%
same,growth inhibition,[2]; at 3.7 µM,-2%
same,growth inhibition,[2]; at 11.0 µM,-7%
same,growth inhibition,[2]; at 33.0 µM,46%
same,growth inhibition,[2]; at 100.0 µM,12%
same,growth inhibition,[3]; at 1.2 µM,2%
same,growth inhibition,[3]; at 3.7 µM,5%
same,growth inhibition,[3]; at 11.0 µM,27%
same,growth inhibition,[3]; at 33.0 µM,36%
same,growth inhibition,[3]; at 100.0 µM,44%
same,growth inhibition,[4]; at 1.2 µM,-9%
same,growth inhibition,[4]; at 3.7 µM,-8%
same,growth inhibition,[4]; at 11.0 µM,-4%
same,growth inhibition,[4]; at 33.0 µM,8%
same,growth inhibition,[4]; at 100.0 µM,18%
same,growth inhibition,[5]; at 1.2 µM,-5%
same,growth inhibition,[5]; at 3.7 µM,-3%
same,growth inhibition,[5]; [17],3%
same,growth inhibition,[5]; at 11.0 µM,9%
same,growth inhibition,[5]; at 33.0 µM,19%
same,growth inhibition,[5]; [18],78% (active)
same,growth inhibition,[5]; at 50.0 µM,89.9% (active)
same,growth inhibition,[5]; at 100.0 µM,42%
same,growth inhibition,[6]; at 1.2 µM,-6%
same,growth inhibition,[6]; at 3.7 µM,-11%
same,growth inhibition,[6]; [17],-2%
same,growth inhibition,[6]; at 11.0 µM,-6%
same,growth inhibition,[6]; at 33.0 µM,7%
same,growth inhibition,[6]; [18],69%
same,growth inhibition,[6]; at 50.0 µM,94.3% (active)
same,growth inhibition,[6]; at 100.0 µM,22%
same,growth inhibition,[7]; at 1.2 µM,-3%
same,growth inhibition,[7]; at 3.7 µM,-3%
same,growth inhibition,[7]; at 11.0 µM,2%
same,growth inhibition,[7]; at 33.0 µM,11%
same,growth inhibition,[7]; at 100.0 µM,15%
same,growth inhibition,[8]; [17],1%
same,growth inhibition,[8]; [18],82% (active)
same,growth inhibition,[8]; at 50.0 µM,88.6% (active)
same,growth inhibition,[9]; at 1.2 µM,-11%
same,growth inhibition,[9]; at 3.7 µM,-19%
same,growth inhibition,[9]; at 11.0 µM,11%
same,growth inhibition,[9]; at 33.0 µM,31%
same,growth inhibition,[9]; at 100.0 µM,38%
same,growth inhibition,[10]; [17],-4%
same,growth inhibition,[10]; [18],79% (active)
same,growth inhibition,[10]; at 50.0 µM,91.9% (active)
same,growth inhibition,[11]; at 1.2 µM,-8%
same,growth inhibition,[11]; at 3.7 µM,-9%
same,growth inhibition,[11]; [17],-2%
same,growth inhibition,[11]; at 11.0 µM,-8%
same,growth inhibition,[11]; at 33.0 µM,3%
same,growth inhibition,[11]; [18],72% (active)
same,growth inhibition,[11]; at 50.0 µM,94.5% (active)
same,growth inhibition,[11]; at 100.0 µM,8%
same,growth inhibition,[12]; at 1.2 µM,-4%
same,growth inhibition,[12]; at 3.7 µM,-4%
same,growth inhibition,[12]; at 11.0 µM,6%
same,growth inhibition,[12]; at 33.0 µM,52%
same,growth inhibition,[12]; at 100.0 µM,29%
same,growth inhibition,[13]; at 1.2 µM,-8%
same,growth inhibition,[13]; at 3.7 µM,-6%
same,growth inhibition,[13]; at 11.0 µM,1%
same,growth inhibition,[13]; at 33.0 µM,17%
same,growth inhibition,[13]; at 100.0 µM,36%
same,growth inhibition,[14]; at 1.2 µM,-4%
same,growth inhibition,[14]; at 3.7 µM,-5%
same,growth inhibition,[14]; at 11.0 µM,8%
same,growth inhibition,[14]; at 33.0 µM,47%
same,growth inhibition,[14]; at 100.0 µM,72% (active)
same,growth inhibition,[15]; [17],-1%
same,growth inhibition,[15]; [18],84% (active)
same,growth inhibition,[15]; at 50.0 µM,94.5% (active)
same,growth inhibition,[16]; at 1.2 µM,-5%
same,growth inhibition,[16]; at 3.7 µM,-8%
same,growth inhibition,[16]; at 11.0 µM,12%
same,growth inhibition,[16]; at 33.0 µM,31%
same,growth inhibition,[16]; at 100.0 µM,50%
